About 8,800 targets were measured; listed, in parts, are those with a hit and a random draw of the rest. About 0.5% of all pairs of compound and target were hits. Unmarked numbers belong to inactive results.

Chain of UniProt P49642 (P49642 whole entry, looked up): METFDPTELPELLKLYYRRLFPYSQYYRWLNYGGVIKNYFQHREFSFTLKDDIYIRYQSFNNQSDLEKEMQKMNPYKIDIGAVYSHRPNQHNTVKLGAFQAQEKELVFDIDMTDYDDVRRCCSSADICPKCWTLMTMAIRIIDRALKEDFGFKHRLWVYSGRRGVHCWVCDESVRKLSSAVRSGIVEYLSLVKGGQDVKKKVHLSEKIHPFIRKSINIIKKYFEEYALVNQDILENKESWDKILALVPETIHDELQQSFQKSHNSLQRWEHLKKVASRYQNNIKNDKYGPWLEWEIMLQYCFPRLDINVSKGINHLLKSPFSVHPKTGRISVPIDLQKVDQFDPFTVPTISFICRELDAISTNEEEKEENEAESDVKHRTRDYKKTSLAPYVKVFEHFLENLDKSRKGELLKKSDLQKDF
Chain of UniProt P17706 (P17706 whole entry, looked up): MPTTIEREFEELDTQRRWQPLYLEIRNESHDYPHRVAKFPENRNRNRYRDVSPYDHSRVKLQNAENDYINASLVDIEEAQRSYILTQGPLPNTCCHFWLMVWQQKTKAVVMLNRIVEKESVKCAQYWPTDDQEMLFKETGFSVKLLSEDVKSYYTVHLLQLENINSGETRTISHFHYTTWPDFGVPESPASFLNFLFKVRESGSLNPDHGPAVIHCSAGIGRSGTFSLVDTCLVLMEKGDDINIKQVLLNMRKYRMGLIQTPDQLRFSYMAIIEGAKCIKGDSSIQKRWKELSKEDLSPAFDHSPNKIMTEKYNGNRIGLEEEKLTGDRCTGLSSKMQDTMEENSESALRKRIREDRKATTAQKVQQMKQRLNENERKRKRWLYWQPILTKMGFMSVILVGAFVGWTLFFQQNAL
Chain of UniProt Q96I23 (Q96I23 whole entry, looked up): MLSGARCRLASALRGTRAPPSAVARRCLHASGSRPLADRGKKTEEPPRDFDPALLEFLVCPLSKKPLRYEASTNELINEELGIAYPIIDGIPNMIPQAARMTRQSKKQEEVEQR
Chain of UniProt Q9H7Z7 (Q9H7Z7 whole entry, looked up): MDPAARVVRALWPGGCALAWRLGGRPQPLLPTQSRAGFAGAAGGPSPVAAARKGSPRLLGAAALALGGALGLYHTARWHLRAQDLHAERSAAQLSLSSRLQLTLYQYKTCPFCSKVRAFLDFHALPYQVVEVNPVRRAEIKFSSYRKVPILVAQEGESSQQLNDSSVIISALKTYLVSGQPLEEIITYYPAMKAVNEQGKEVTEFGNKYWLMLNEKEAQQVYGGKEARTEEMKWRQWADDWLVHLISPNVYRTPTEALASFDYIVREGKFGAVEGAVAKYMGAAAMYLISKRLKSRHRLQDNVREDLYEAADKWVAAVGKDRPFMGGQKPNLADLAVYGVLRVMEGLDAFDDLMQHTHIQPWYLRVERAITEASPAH
Chain of UniProt Q9UBV8 (Q9UBV8 whole entry, looked up): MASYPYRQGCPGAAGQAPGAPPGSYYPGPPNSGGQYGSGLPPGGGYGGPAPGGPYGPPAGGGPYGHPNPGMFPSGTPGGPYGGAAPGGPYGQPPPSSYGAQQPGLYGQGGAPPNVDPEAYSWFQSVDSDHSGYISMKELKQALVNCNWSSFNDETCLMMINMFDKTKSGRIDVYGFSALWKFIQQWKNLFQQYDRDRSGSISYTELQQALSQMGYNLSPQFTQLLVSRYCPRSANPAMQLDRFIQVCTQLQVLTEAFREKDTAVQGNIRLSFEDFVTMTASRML
Chain of UniProt P15735 (P15735 whole entry, looked up): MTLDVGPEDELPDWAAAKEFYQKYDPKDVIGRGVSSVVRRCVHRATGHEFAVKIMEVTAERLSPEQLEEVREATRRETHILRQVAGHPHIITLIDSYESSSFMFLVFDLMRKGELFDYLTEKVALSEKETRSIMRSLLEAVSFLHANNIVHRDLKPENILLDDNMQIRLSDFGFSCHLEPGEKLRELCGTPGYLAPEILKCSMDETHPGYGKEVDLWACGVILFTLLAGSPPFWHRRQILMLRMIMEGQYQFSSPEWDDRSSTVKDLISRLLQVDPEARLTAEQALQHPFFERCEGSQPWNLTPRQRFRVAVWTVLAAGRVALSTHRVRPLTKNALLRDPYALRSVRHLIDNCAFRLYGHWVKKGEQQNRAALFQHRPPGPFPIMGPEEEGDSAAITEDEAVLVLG
Chain of UniProt Q96C36 (Q96C36 whole entry, looked up): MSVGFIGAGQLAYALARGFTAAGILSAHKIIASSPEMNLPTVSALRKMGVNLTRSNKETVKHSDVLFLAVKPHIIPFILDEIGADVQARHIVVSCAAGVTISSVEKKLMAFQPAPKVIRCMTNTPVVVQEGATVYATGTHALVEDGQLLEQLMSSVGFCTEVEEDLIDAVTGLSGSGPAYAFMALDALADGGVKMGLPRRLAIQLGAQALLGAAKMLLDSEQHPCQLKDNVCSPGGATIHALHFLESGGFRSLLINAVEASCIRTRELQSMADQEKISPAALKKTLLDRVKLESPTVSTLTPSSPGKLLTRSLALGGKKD
Chain of UniProt P14314 (P14314 whole entry, looked up): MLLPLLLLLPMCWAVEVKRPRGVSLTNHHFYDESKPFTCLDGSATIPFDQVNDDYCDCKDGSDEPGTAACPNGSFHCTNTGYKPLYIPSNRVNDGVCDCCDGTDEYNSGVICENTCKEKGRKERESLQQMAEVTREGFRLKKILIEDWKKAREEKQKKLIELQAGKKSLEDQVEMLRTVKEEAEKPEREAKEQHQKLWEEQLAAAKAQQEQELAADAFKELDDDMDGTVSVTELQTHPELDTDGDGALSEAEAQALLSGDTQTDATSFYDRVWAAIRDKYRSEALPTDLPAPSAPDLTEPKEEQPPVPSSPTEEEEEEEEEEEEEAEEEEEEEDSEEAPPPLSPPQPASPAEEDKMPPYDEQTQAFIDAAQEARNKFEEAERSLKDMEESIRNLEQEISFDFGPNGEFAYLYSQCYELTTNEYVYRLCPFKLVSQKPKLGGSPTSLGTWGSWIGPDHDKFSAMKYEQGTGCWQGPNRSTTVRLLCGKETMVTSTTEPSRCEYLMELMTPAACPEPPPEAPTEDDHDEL
Chain of UniProt Q99541 (Q99541 whole entry, looked up): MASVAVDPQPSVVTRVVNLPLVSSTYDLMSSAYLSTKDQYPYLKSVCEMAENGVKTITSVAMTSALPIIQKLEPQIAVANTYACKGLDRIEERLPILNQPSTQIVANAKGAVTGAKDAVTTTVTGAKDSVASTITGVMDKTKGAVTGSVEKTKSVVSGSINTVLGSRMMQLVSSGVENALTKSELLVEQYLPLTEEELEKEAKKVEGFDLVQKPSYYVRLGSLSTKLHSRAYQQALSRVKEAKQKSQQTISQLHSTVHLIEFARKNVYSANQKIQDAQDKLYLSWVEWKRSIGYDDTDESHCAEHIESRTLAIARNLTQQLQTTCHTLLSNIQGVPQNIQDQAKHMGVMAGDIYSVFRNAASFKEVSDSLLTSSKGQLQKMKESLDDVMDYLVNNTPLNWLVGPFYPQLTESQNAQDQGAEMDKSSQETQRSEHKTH
Chain of UniProt O75334 (O75334 whole entry, looked up): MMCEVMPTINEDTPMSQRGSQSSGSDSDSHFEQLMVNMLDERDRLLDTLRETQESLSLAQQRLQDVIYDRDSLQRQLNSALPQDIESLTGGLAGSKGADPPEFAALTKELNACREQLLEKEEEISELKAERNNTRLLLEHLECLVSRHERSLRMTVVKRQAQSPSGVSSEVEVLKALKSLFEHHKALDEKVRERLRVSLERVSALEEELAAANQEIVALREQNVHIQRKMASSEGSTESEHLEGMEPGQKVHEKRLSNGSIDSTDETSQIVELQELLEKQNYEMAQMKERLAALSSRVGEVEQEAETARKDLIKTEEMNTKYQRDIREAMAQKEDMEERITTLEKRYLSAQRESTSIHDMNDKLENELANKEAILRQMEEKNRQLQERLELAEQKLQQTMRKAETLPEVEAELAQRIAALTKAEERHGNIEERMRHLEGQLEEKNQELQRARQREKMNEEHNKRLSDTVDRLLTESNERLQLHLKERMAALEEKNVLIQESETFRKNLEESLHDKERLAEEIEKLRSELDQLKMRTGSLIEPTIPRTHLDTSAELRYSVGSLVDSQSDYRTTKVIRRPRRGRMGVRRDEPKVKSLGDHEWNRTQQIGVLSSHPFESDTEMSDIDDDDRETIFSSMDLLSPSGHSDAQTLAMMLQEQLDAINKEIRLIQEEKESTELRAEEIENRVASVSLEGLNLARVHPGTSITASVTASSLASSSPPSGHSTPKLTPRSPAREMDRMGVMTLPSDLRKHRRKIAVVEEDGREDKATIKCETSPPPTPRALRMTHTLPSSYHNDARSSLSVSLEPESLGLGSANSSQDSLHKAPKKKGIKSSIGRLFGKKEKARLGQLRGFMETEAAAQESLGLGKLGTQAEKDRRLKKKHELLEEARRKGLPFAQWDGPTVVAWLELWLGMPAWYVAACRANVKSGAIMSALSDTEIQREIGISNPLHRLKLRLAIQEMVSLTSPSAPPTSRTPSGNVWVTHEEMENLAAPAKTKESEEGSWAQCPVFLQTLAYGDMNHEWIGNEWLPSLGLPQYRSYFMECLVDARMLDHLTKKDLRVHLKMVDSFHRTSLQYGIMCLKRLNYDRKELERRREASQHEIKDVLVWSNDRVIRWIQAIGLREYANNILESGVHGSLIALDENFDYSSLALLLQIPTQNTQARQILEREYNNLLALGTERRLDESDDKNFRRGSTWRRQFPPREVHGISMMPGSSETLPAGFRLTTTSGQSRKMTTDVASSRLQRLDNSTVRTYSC
Chain of UniProt Q9Y5K3 (Q9Y5K3 whole entry, looked up): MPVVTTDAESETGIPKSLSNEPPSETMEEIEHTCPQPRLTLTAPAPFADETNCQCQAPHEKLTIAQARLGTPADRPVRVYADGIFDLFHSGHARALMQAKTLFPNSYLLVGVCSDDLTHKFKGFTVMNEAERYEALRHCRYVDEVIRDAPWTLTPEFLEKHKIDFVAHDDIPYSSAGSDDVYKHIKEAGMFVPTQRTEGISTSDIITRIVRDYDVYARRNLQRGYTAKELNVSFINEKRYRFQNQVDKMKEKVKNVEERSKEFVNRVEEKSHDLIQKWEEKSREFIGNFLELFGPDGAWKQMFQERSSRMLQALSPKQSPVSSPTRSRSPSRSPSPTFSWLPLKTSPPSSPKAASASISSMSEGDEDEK

Compound in one test: CCn1cc(-c2ccnc3[nH]c(-c4cccc(CN(C)C)c4)cc23)c(-c2ccc(NC(=O)N(C)C)cc2)n1
As to the kind of experiment: log2 fold change, soluble protein after heating vs DMSO (PISA); higher = thermal stabilisation; K562 lysate, 10 uM; active = over 0.2 and 3.5 SD of the protein, either way, in both replicates (recomputed). The method in brief: (§1)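 Pellets of K562 cells were dounce-homogenised in PBS pH 7.4 with 1 mM MgCl2, and the crude extract was held at 1 mg/mL protein for a 30 min treatment with 10 μM compound. Aliquots were heated for 3 min over 48°C-58°C and pooled before NP-40 was added to 0.5% at 4°C. The supernatant from 21,000xg for 90 min was quantified by TMTpro 16plex LC-MS/MS with channel sums equalised. Values are reported from duplicates as log-two fold change in thermal stability relative to solvent controls.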
With PDCD10 (UniProt Q9BUL8), the log2 fold change was -0.269 (active).

Regarding PGPEP1 (UniProt Q9NXJ5), the log2 fold change is -0.096.

For PRIM1 (UniProt P49642), the log2 fold change is -0.008.

PPP1R8 (UniProt Q12972): the log2 fold change is -0.28 (active).

As to PELO (UniProt Q9BRX2), the log2 fold change is 0.404 (active).

For PDCD6IP isoform 2 (UniProt Q8WUM4), the log2 fold change is 0.071.

Turning to PTGES2 (UniProt Q9H7Z7), the log2 fold change was -0.003.

Take PYURF (UniProt Q96I23): the log2 fold change is -0.03.

As for PMPCA (UniProt Q10713), the log2 fold change was -0.017.

On to POLA1 (UniProt P09884), for which the log2 fold change was -0.009.

Turning to PHKG2 (UniProt P15735), the log2 fold change was -0.103.

Turning to PRKACB isoform 2 (UniProt P22694), the log2 fold change is -0.021.

For the target POLB (UniProt P06746), the log2 fold change is -0.015.

For PTPN1 (UniProt P18031), the log2 fold change was -0.061.

In the case of PRPH isoform 2 (UniProt P41219), the log2 fold change is 0.132.

For the target PKN1 isoform 2 (UniProt Q16512), the log2 fold change is -0.055.

In the case of PPP4R2 (UniProt Q9NY27), the log2 fold change was 0.21.

Turning to PEF1 (UniProt Q9UBV8), the log2 fold change is -0.116.

With PXMP4 (UniProt Q9Y6I8), the log2 fold change is -0.246.

Regarding POLR3E (UniProt Q9NVU0), the log2 fold change is 0.035.

PRKRA (UniProt O75569): the log2 fold change was 0.

As for PTK2 (UniProt Q05397), the log2 fold change is -0.001.

For PLIN2 (UniProt Q99541), the log2 fold change was 0.033.

For the target PHACTR4 isoform 2 (UniProt Q8IZ21), the log2 fold change is 0.836 (active).

For the target PTGR2 (UniProt Q8N8N7), the log2 fold change is 0.012.

Regarding PRMT5 (UniProt O14744), the log2 fold change was -0.067.

As for PCYT1B (UniProt Q9Y5K3), the log2 fold change is -0.094.

For the target POC5 (UniProt Q8NA72), the log2 fold change is 0.021.

As to PFKP (UniProt Q01813), the log2 fold change is 0.052.

Turning to PDF (UniProt Q9HBH1), the log2 fold change was -0.014.

With PYCR2 (UniProt Q96C36), the log2 fold change was 0.099.

For PDE2A (UniProt O00408), the log2 fold change is -0.135.

Take PRKACA (UniProt P17612): the log2 fold change is -0.418.

Turning to PTPN2 (UniProt P17706), the log2 fold change is -0.084.

As to PPFIA2 (UniProt O75334), the log2 fold change is -0.255.

On to PTP4A1 (UniProt Q93096), for which the log2 fold change is 0.177.

Consider PDXDC1 (UniProt Q6P996), for which the log2 fold change was -0.031.

On to PRKCSH isoform 2 (UniProt P14314), for which the log2 fold change was -1.03 (active).

As to POLD3 (UniProt Q15054), the log2 fold change is 0.009.

Compound in another test: CN1CCC(CNc2ccc3ncc(-c4cccc(OC(F)(F)F)c4)n3n2)CC1
Described as above. The method in brief: as §1
For the target PDCD10 (UniProt Q9BUL8), the log2 fold change was 0.029.

On to PGPEP1 (UniProt Q9NXJ5), for which the log2 fold change is 0.03.

On to PRIM1 (UniProt P49642), for which the log2 fold change was -0.029.

As to PPP1R8 (UniProt Q12972), the log2 fold change is 0.176.

With PELO (UniProt Q9BRX2), the log2 fold change is -0.183.

PDCD6IP isoform 2 (UniProt Q8WUM4): the log2 fold change was -0.054.

PTGES2 (UniProt Q9H7Z7): the log2 fold change was -0.18.

PYURF (UniProt Q96I23): the log2 fold change was -0.002.

As for PMPCA (UniProt Q10713), the log2 fold change was 0.233.

Turning to POLA1 (UniProt P09884), the log2 fold change was -0.016.

In the case of PHKG2 (UniProt P15735), the log2 fold change is 0.045.

In the case of PRKACB isoform 2 (UniProt P22694), the log2 fold change was 0.125.

As to POLB (UniProt P06746), the log2 fold change is -0.07.

In the case of PTPN1 (UniProt P18031), the log2 fold change is -0.03.

Consider PRPH isoform 2 (UniProt P41219), for which the log2 fold change is -0.1.

For the target PKN1 isoform 2 (UniProt Q16512), the log2 fold change is -0.483 (active).

With PPP4R2 (UniProt Q9NY27), the log2 fold change was 0.028.

For PEF1 (UniProt Q9UBV8), the log2 fold change was -0.043.

PXMP4 (UniProt Q9Y6I8): the log2 fold change is 0.006.

As to POLR3E (UniProt Q9NVU0), the log2 fold change is 0.012.

As to PRKRA (UniProt O75569), the log2 fold change was -0.016.

As for PTK2 (UniProt Q05397), the log2 fold change is 0.056.

As to PLIN2 (UniProt Q99541), the log2 fold change was -0.181.

As for PHACTR4 isoform 2 (UniProt Q8IZ21), the log2 fold change was -0.178.

With PTGR2 (UniProt Q8N8N7), the log2 fold change is 0.092.

For PRMT5 (UniProt O14744), the log2 fold change was 0.017.

Take PCYT1B (UniProt Q9Y5K3): the log2 fold change was 0.063.

As for POC5 (UniProt Q8NA72), the log2 fold change is -0.011.

In the case of PFKP (UniProt Q01813), the log2 fold change was -0.033.

With PDF (UniProt Q9HBH1), the log2 fold change was -0.181.

On to PYCR2 (UniProt Q96C36), for which the log2 fold change is 0.012.

Take PDE2A (UniProt O00408): the log2 fold change is 0.023.

As to PRKACA (UniProt P17612), the log2 fold change is 0.351.

With PTPN2 (UniProt P17706), the log2 fold change was -0.031.

As to PPFIA2 (UniProt O75334), the log2 fold change was 0.146.

In the case of PTP4A1 (UniProt Q93096), the log2 fold change was -0.05.

As for PDXDC1 (UniProt Q6P996), the log2 fold change is -0.067.

For PRKCSH isoform 2 (UniProt P14314), the log2 fold change was 0.326.

As to POLD3 (UniProt Q15054), the log2 fold change was -0.03.
